# Results: the supplement of paper PMC8728848
# Many of the other results were omitted from the sample, so the strongest signals are more common in it than they were.
# Tests used:
# Assay in all cases: glycan array binding signal (z-score within array); higher = stronger binding
# Conditions in all cases: glycan notation: IUPAC condensed, linker removed
# [1] = biological target: Fuc(a1-2)Gal6S(b1-4)GlcNAc
# How it was run: (§1)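 The binding signal is a Z-score computed within each array. Data were drawn from 3228 arrays in the Consortium for Functional Glycomics database, restricted to those with a known protein sequence. Scores were averaged over arrays of the same protein sequence at different concentrations or buffers, and over linkers, and negative values can be taken as non-binding.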
# [2] = biological target: Fuc(a1-2)[Gal(a1-3)]Gal(b1-4)GlcNAc(b1-2)Man(a1-3)[Fuc(a1-2)[Gal(a1-3)]Gal(b1-4)GlcNAc(b1-2)Man(a1-6)]Man(b1-4)GlcNAc(b1-4)GlcNAc
# How it was run: as §1
# [3] = biological target: Fuc(a1-2)[GalNAc(a1-3)]Gal(b1-4)Glc
# How it was run: as §1
# [4] = biological target: Fuc(a1-3)[Gal(b1-4)]GlcNAc(b1-4)Gal(b1-4)[Fuc(a1-3)]GlcNAc
# How it was run: as §1
# [5] = biological target: Gal(a1-3)Gal(b1-3)GlcNAc(b1-2)Man(a1-3)[Gal(a1-3)Gal(b1-3)GlcNAc(b1-2)Man(a1-6)]Man(b1-4)GlcNAc(b1-4)GlcNAc
# How it was run: as §1
# Gal(b1-3)Gal = biological target: Gal(b1-3)Gal
# How it was run: as §1
# [6] = biological target: Gal(b1-3)Gal(b1-4)GlcNAc(b1-2)Man(a1-3)[Gal(b1-3)Gal(b1-4)GlcNAc(b1-2)Man(a1-6)]Man(b1-4)GlcNAc(b1-4)GlcNAc
# How it was run: as §1
# [7] = biological target: Gal(b1-3)[Fuc(a1-4)]GlcNAc(b1-2)Man(a1-3)[Gal(b1-3)[Fuc(a1-4)]GlcNAc(b1-2)Man(a1-6)]Man(b1-4)GlcNAc(b1-4)GlcNAc
# How it was run: as §1
# [8] = biological target: Gal(b1-4)GalNAc(a1-3)[Fuc(a1-2)]Gal(b1-4)GlcNAc
# How it was run: as §1
# [9] = biological target: Gal(b1-4)GlcNAc(b1-2)Man(a1-3)Man(b1-4)GlcNAc(b1-4)GlcNAc
# How it was run: as §1
# Gal3S(b1-3)GalNAc = biological target: Gal3S(b1-3)GalNAc
# How it was run: as §1
# Gal3S(b1-4)GlcNAc6S = biological target: Gal3S(b1-4)GlcNAc6S
# How it was run: as §1
# Gal3S6S(b1-4)GlcNAc = biological target: Gal3S6S(b1-4)GlcNAc
# How it was run: as §1
# Gal3S6S(b1-4)GlcNAc6S = biological target: Gal3S6S(b1-4)GlcNAc6S
# How it was run: as §1
# [10] = biological target: GlcNAc(b1-2)Gal(b1-3)GalNAc
# How it was run: as §1
# [11] = biological target: GlcNAc(b1-2)Man(a1-3)[GlcNAc(b1-2)Man(a1-6)]Man(b1-4)GlcNAc(b1-4)GlcNAc
# How it was run: as §1
# [12] = biological target: GlcNAc(b1-2)Man(a1-3)[GlcNAc(b1-2)Man(a1-6)]Man(b1-4)GlcNAc(b1-4)[Fuc(a1-6)]GlcNAc
# How it was run: as §1
# [13] = biological target: GlcNAc(b1-3)Gal(b1-3)GalNAc
# How it was run: as §1
# [14] = biological target: GlcNAc(b1-3)[GlcNAc(b1-4)][GlcNAc(b1-6)]GlcNAc
# How it was run: as §1
# [15] = biological target: GlcNAc(b1-3)[GlcNAc(b1-6)]Gal(b1-4)GlcNAc
# How it was run: as §1
# GlcNAc(b1-6)GalNAc = biological target: GlcNAc(b1-6)GalNAc
# How it was run: as §1
# Kdn(a2-3)Gal(b1-3)GalNAc = biological target: Kdn(a2-3)Gal(b1-3)GalNAc
# How it was run: as §1
# [16] = biological target: Neu5Ac(a2-3)Gal(b1-3)GalNAc(b1-3)Gal(a1-4)Gal(b1-4)Glc
# How it was run: as §1
# [17] = biological target: Neu5Ac(a2-3)Gal(b1-3)[Fuc(a1-4)]GlcNAc
# How it was run: as §1
# [18] = biological target: Neu5Ac(a2-3)Gal(b1-4)GlcNAc6S
# How it was run: as §1
# [19] = biological target: Neu5Ac(a2-3)Gal(b1-4)[Fuc(a1-3)]GlcNAc(b1-3)GalNAc
# How it was run: as §1
# [20] = biological target: Neu5Ac(a2-3)Gal(b1-4)[Fuc(a1-3)]GlcNAc(b1-6)[Neu5Ac(a2-3)Gal(b1-3)]GalNAc
# How it was run: as §1
# [21] = biological target: Neu5Ac(a2-6)Gal(b1-4)GlcNAc(b1-3)Gal(b1-4)GlcNAc
# How it was run: as §1
# [22] = biological target: Neu5Ac(a2-6)GlcNAc(b1-4)GlcNAc(b1-4)GlcNAc
# How it was run: as §1
# Neu5Ac(a2-8)Neu5Ac = biological target: Neu5Ac(a2-8)Neu5Ac
# How it was run: as §1
# [23] = biological target: Neu5Gc(a2-3)Gal(b1-3)[Fuc(a1-4)]GlcNAc
# How it was run: as §1
binder,measurement,setting,value
"CREG (Mus musculus), O88668 (protein) MAARAPELARSLLAALLAPALVALLVSPASGRGGRDHGDWDVDRRLPPLPPREDGPRVARFVTHVSDWGSLATISTIKEVRGWPFADIISISDGPPGEGTGEPYMYLSPLQQAVSDLQENPEATLTMSLAQTVYCRNHGFDPQSPLCVHIMMSGTVTKVNKTEEDYARDSLFVRHPEMKHWPSSHNWFFAKLKISRIWVLDYFGGPKVVTPEEYFNVTLQ",glycan array binding signal (z-score),[1],-0.138
same,glycan array binding signal (z-score),[2],2.76
same,glycan array binding signal (z-score),[3],0.375
same,glycan array binding signal (z-score),[4],2.95
same,glycan array binding signal (z-score),[5],3.49
same,glycan array binding signal (z-score),Gal(b1-3)Gal,0.033
same,glycan array binding signal (z-score),[6],0.416
same,glycan array binding signal (z-score),[7],6.79
same,glycan array binding signal (z-score),[8],0.494
same,glycan array binding signal (z-score),[9],-0.442
same,glycan array binding signal (z-score),Gal3S(b1-3)GalNAc,0.036
same,glycan array binding signal (z-score),Gal3S(b1-4)GlcNAc6S,0.604
same,glycan array binding signal (z-score),Gal3S6S(b1-4)GlcNAc,1.52
same,glycan array binding signal (z-score),Gal3S6S(b1-4)GlcNAc6S,2.03
same,glycan array binding signal (z-score),[10],-0.651
same,glycan array binding signal (z-score),[11],0.15
same,glycan array binding signal (z-score),[12],3.8
same,glycan array binding signal (z-score),[13],3.22
same,glycan array binding signal (z-score),[14],2.23
same,glycan array binding signal (z-score),[15],-0.627
same,glycan array binding signal (z-score),GlcNAc(b1-6)GalNAc,-0.035
same,glycan array binding signal (z-score),Kdn(a2-3)Gal(b1-3)GalNAc,0.66
same,glycan array binding signal (z-score),[16],-0.096
same,glycan array binding signal (z-score),[17],-0.737
same,glycan array binding signal (z-score),[18],1.38
same,glycan array binding signal (z-score),[19],3.4
same,glycan array binding signal (z-score),[20],4.66
same,glycan array binding signal (z-score),[21],0.227
same,glycan array binding signal (z-score),[22],0.386
same,glycan array binding signal (z-score),Neu5Ac(a2-8)Neu5Ac,-0.211
same,glycan array binding signal (z-score),[23],-0.132
